Where “and” joins values, the source holds several entries; their conditions need not be identical. Identical values can stand only once. Results filed as inconclusive are left out. Where a call stands in place of a potency, no number is given. Calls of active or inactive are those of the source. Unless noted, calls come from the whole dose curve; as a rule, active = well fitted curve in the direction sought with a large enough effect in the repeat runs; inconclusive = weak or mixed curves; inactive = no such curve, though single readings can be large; an effect the other way counts as inactive or inconclusive.
Experiments:
[1] = qHTS assay for small molecule agonists of the p53 signaling pathway (AID 651631; calls by dose curve; note: nearly all actives have a fitted effect of over 15% in size)
Outline: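 Readout was fluorescence from the LiveBLAzer FRET substrate, applied for 2 h at room temperature after 16 h compound exposure at 37 °C. Cells were the p53RE-bla HCT-116 line, with beta-lactamase driven by p53 response elements.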

[2] = qHTS assay for small molecules that induce genotoxicity in human embryonic kidney cells expressing luciferase-tagged ATAD5 (AID 651632); note: nearly all actives have a fitted effect of over 15% in size
Outline: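 Increased luciferase signal from ATAD5-tagged reporter cells indicates DNA-damage-driven ATAD5 induction. HEK293T cells are treated for 16 hr at 37C before detection with Amplite.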

[3] = qHTS assay for small molecule agonists of the p53 signaling pathway - cell viability (AID 651633; calls by dose curve; note: nearly all actives have a fitted effect of over 30% in size)
Outline: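 p53RE-bla cells, seeded at 4,000 per well and rested 5 h at 37 C/5% CO2, received compounds in DMSO for 16 h at 37 C. CellTiter-Glo was then added, and luminescence was read after 30 min at room temperature to gauge cytotoxicity.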

[4] = qHTS assay for small molecules that induce genotoxicity in human embryonic kidney cells expressing luciferase-tagged ATAD5 - cell viability (AID 651634; calls by dose curve; note: nearly all actives have a fitted effect of over 25% in size)
Outline: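 Cytotoxicity counterscreen in HEK293T cells bearing an ATAD5-luciferase reporter: live-cell protease activity measured by CellTiter-Fluor fluorescence after 15.5 hr compound exposure.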

[5] = qHTS assay for small molecule disruptors of the mitochondrial membrane potential - cell viability (AID 720634; calls by dose curve;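 note: human HepG2 liver cancer cells; nearly all actives have a fitted effect of over 20% in size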)
Outline: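 After overnight attachment at 37 C, HepG2 cells received compound or DMSO vehicle for 1 hr. Viability is then taken from ATP-driven luminescence following a 30 min room-temperature CellTiter-Glo step.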

[6] = qHTS assay for small molecule disruptors of the mitochondrial membrane potential (AID 720635); note: potency is the fitted concentration of half-maximal effect
Outline: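 HepG2 cells (2,000/well) attached overnight at 37C, then took compound for 1 hr at 37C, 5% CO2. Mito-MPS dye was added for 30 min; fluorescence was read at 490/535 nm (monomers) and 540/590 nm (aggregates).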

[7] = qHTS assay to test for compound auto fluorescence at 590 nm (red) in HepG2 cells (AID 720674)
Outline: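 Compound auto-fluorescence is scored relative to Rose Bengal sodium, measured at 540/590 nm in live HepG2 cultures after 1 hr compound contact (37 C, 5% CO2).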

[8] = qHTS assay to test for compound auto fluorescence at 535 nm (green) in HepG2 cells (AID 720675)
[9] = qHTS assay to test for compound auto fluorescence at 460 nm (blue) in HEK293 cells (AID 720678)
Outline: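 Triamterene serves as the blue fluorophore standard. Compound signal at 405/460 nm is read in HEK293 wells (2,000 cells, 10% dialyzed FBS) after overnight treatment at 37C.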

[10] = qHTS assay to test for compound auto fluorescence at 590 nm (red) in HEK293 cells (AID 720679)
Outline: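 We plated HEK293 cells in 10% dialyzed FBS medium, let them adhere for 4-5 hr, then added 23 nL compound. Overnight at 37C and 5% CO2 preceded fluorescence measurement at 540/590nm.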

[11] = qHTS assay to test for compound auto fluorescence at 535 nm (green) in HEK293 cells (AID 720680)
[12] = qHTS assay to test for compound auto fluorescence at 460 nm (blue) in HEK293 cell free culture (AID 720681)
Outline: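 Test compounds were pinned into cell-free culture medium (DMEM with 10% FBS) and fluorescence was read directly at Ex/Em 405/460 nm. Signals were expressed as fluorescence equivalents of triamterene, with DMSO vehicle as control.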

[13] = qHTS assay to test for compound auto fluorescence at 535 nm (green) in HEK293 cell free culture (AID 720682)
Outline: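 Compounds were pin-transferred into cell-free DMEM with 10% FBS, and green fluorescence was read at excitation 485 nm and emission 535 nm. Intensities were expressed as fluorescein-equivalent values.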

[14] = qHTS assay to test for compound auto fluorescence at 590 nm (red) in HEK293 cell free culture (AID 720683)
Outline: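 Tox21 10K library compounds were pinned into cell-free DMEM with 10% FBS and fluorescence was read at excitation 540 nm. Activity is expressed as Rose Bengal sodium equivalency.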

[15] = qHTS assay to test for compound auto fluorescence at 590 nm (red) in HepG2 cell free culture (AID 720684)
Outline: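 Measured in medium alone (MEM containing 10% FBS) following pintool addition of compound; emission at 590 nm with 540 nm excitation, referenced to Rose Bengal sodium.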

[16] = qHTS assay to test for compound auto fluorescence at 460 nm (blue) in HepG2 cell free culture (AID 720685)
Outline: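 Compound (23 nL) or DMSO pinned into cell-free MEM with 10% FBS; blue fluorescence read at 405/460 nm excitation/emission, expressed as auto-fluorescence equivalency to triamterene.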

[17] = qHTS assay to test for compound auto fluorescence at 535 nm (green) in HepG2 cell free culture (AID 720686)
[18] = qHTS assay to test for compound auto fluorescence at 460 nm (blue) in HepG2 cells (AID 720687)
Outline: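 Cells (2,000/well in MEM with 10% FBS) attached overnight at 37 C, then were exposed to compound or DMSO for 1 hr at 37 C, 5% CO2. Fluorescence read at Ex/Em 405/460 nm, expressed as triamterene-equivalent signal.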

[19] = target: Glucocorticoid receptor (Homo sapiens) (UniProt P04150); assay: qHTS assay to identify small molecule antagonists of the glucocorticoid receptor (GR) signaling pathway (AID 720692; active = well fitted inhibition curve with a large enough effect in the signal ratio in the repeat runs, not every such curve was filed as active; the % refers to the signal ratio)
Outline: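 Cells plated, rested 4 h at 37 C/5% CO2; compounds in DMSO pin-transferred; dexamethasone added to 5 nM final; 18 h at 37 C; B/G FRET substrate added, 2 h room temperature; fluorescence measured.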

[20] = target: Glucocorticoid receptor (Homo sapiens) (UniProt P04150); assay: qHTS assay to identify small molecule agonists of the glucocorticoid receptor (GR) signaling pathway (AID 720691; active = well fitted activation curve with a large enough effect in the signal ratio in the repeat runs, not every such curve was filed as active; the % refers to the signal ratio); details: GR-bla HeLa, beta-lactamase reporter ratio, 18 h; activation: at 62.4 µM (top of the series)
Outline: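 Agonist mode in a HeLa line carrying a GRE-controlled beta-lactamase reporter. Compounds act for 18 h at 37 C before a 2 h room-temperature FRET substrate step and fluorescence reading.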

Glucocorticoid receptor (Homo sapiens), sequence (P04150 whole entry, looked up): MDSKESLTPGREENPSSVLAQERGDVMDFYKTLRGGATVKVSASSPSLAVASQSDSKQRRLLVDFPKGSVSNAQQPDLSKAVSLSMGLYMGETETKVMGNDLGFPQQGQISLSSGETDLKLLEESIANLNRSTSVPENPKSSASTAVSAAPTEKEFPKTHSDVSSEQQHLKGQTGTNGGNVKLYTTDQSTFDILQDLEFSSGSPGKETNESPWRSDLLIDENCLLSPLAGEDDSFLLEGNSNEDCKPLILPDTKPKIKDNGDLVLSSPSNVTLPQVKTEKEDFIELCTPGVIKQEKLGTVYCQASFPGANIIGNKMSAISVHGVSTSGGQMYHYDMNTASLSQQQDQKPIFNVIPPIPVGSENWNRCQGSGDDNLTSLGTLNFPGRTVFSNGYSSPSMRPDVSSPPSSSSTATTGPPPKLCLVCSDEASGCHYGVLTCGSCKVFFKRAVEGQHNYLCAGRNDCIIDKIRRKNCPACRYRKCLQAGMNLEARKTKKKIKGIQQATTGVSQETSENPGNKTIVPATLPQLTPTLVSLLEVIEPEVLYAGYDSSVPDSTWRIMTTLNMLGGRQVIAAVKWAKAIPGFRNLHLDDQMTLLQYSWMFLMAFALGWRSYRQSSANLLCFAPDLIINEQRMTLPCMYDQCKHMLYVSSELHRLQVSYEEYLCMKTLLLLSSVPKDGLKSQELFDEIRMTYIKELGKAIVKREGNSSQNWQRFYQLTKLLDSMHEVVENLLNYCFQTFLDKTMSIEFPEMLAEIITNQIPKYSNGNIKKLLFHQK

Structure (SMILES) | Potency [1] | outcome [2] | Potency [3] | Potency [4] | Potency [5] | Potency [6] | outcome [7] | outcome [8] | outcome [9] | outcome [10] | outcome [11] | outcome [12] | outcome [13] | outcome [14] | outcome [15] | outcome [16] | outcome [17] | outcome [18] | Potency [19] | Potency [20]
O=c1[nH]nnc2ccccc12 | inactive | inactive | inactive | inactive | inactive | inactive | inactive | inactive | inactive | inactive | inactive | inactive | inactive | inactive | inactive | inactive | inactive | inactive |  | 
O=C(OCCOCCOC(=O)c1ccccc1)c1ccccc1 | inactive | inactive | inactive | inactive | inactive | inactive | inactive | inactive | inactive | inactive | inactive | inactive | inactive | inactive | inactive | inactive | inactive | inactive | inactive | 
C[C@H]1C[C@H]2[C@@H]3CCC4=CC(=O)C=C[C@]4(C)[C@@]3(F)[C@@H](O)C[C@]2(C)[C@@]1(O)C(=O)CO | inactive | inactive | inactive | inactive | inactive | inactive | inactive | inactive | inactive | inactive | inactive | inactive | inactive | inactive | inactive | inactive | inactive | inactive |  | 
C=C(C)C(=O)O[C@H]1C[C@@H]2CC[C@@]1(C)C2(C)C | inactive | inactive | inactive | inactive | inactive | inactive | inactive | inactive | inactive | inactive | inactive | inactive | inactive | inactive | inactive | inactive | inactive | inactive |  | 
CCCCCCCC(=O)OC | inactive | inactive | inactive | inactive | inactive | inactive | inactive | inactive | inactive | inactive | inactive | inactive | inactive | inactive | inactive | inactive | inactive | inactive |  | 
CC(=O)CC(=O)Nc1ccccc1C | inactive | inactive | inactive | inactive | inactive | inactive | inactive | inactive | inactive | inactive | inactive | inactive | inactive | inactive | inactive | inactive | inactive | inactive | inactive | 
O=c1[nH]c(=O)n([C@H]2C[C@H](O)[C@@H](CO)O2)cc1Br | inactive | inactive | inactive | inactive | inactive | inactive | inactive | inactive | inactive | inactive | inactive | inactive | inactive | inactive | inactive | inactive | inactive | inactive |  | 
ON=C1CCCCC1 | inactive | inactive | inactive | inactive | inactive | inactive | inactive | inactive |  | inactive | inactive | inactive | inactive | inactive | inactive | inactive | inactive | inactive | inactive | inactive
O=S1(=O)CC=CC1 | inactive | inactive | inactive | inactive | inactive | inactive | inactive | inactive |  | inactive | inactive | inactive | inactive | inactive | inactive | inactive | inactive | inactive |  | inactive
Oc1cccc2ccccc12 | inactive | inactive | inactive | inactive |  | 28 µM (active) and 19.3 µM (active) | inactive | inactive |  | inactive | inactive | inactive | inactive | inactive | inactive | inactive | inactive | inactive |  | 
CC1CCC2CC1C2(C)C (configuration not stated) | inactive | inactive | inactive | inactive | inactive | inactive | inactive | inactive |  | inactive | inactive | inactive | inactive | inactive | inactive | inactive | inactive | inactive |  | 
CC(C)CC(=O)CC(C)C | inactive | inactive | inactive | inactive | inactive | inactive | inactive | inactive |  | inactive | inactive | inactive | inactive | inactive | inactive | inactive | inactive | inactive |  | 
CN(C)CCC(c1ccc(Cl)cc1)c1ccccn1 (configuration not stated) | inactive |  | inactive | inactive | inactive | inactive | inactive | inactive | inactive | inactive | inactive | inactive | inactive | inactive | inactive | inactive | inactive | inactive |  | 
OCCOCCN1CCN(C2=Nc3ccccc3Sc3ccccc32)CC1 | inactive |  | inactive | inactive | inactive |  | inactive | inactive | inactive | inactive | inactive | inactive | inactive | inactive | inactive | inactive | inactive | inactive |  | 
CN(C)CCC(c1ccccc1)c1ccccn1 (configuration not stated) | inactive |  | inactive | inactive | inactive |  | inactive | inactive | inactive | inactive | inactive | inactive | inactive | inactive | inactive | inactive | inactive | inactive | inactive | inactive
CC(=O)Nc1cccc(O)c1 | inactive | inactive | inactive | inactive | inactive | inactive | inactive | inactive |  | inactive | inactive | inactive | inactive | inactive | inactive | inactive | inactive | inactive |  | 
c1ccc2scnc2c1 | inactive | inactive | inactive | inactive | inactive | inactive | inactive | inactive |  | inactive | inactive | inactive | inactive | inactive | inactive | inactive | inactive | inactive | inactive | inactive
